The list is not random: actives were taken first. Their share in the collection is about 4.8%.
ssDAF-12 act – activators of S. stercoralis DAF-12 nuclear receptor. 370,000 compounds, 1% hits. activation, % at 6.8 µM. HEK293 ssDAF-12/GRIP1 lit1-tk-luc reporter, luminescence; % of 3 µM dafachronic acid response. AID 652126;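 active means activation above the mean over all tested compounds plus 3 SD, cut at about 0.9% in these data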
DAX1 inh-1 – inhibitors of DAX1 repression of SF-1 activated StAR promoter; 370,000 compounds, 1.1% hits; HEK293T StAR-luciferase reporter, SF-1/DAX-1 repression relief; inhibition, % at 6.8 µM;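 active means inhibition above the mean over all tested compounds plus 3 SD, cut at about 3.6% in these data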;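 further: higher inhibition means more luminescence from relief of DAX-1 repression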
hcDAF-12 act – activates DAF-12 receptor from parasite H. contortus; HEK293 hcDAF-12 lit1-tk-luc reporter, luminescence; 0% DMSO, 100% Δ7-dafachronic acid; activation, % at 6.8 µM; 370,000 compounds, 1.4% hits;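 active means activation above the mean of all tested compounds plus 3 SD, cut at about 5.5% in these data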
hgDAF-12 ag – activates the H. glycines DAF-12 receptor ligand-binding domain | HEK293 GAL4-hgDAF12 UAS-luciferase reporter, agonist luminescence; normalized to butyrate control | activation, % at 6.8 µM | 370,000 compounds, 1.8% hits;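 active means activation above a cutoff set at the mean of all screened compounds plus 3 SD, cut at about 10% in these data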
SMARCA2 activ – SMARCA2 function activation, primary screen; MG213 cells, MMTV-luciferase reporter, dexamethasone, overnight; AID 652017; activation, % at 9.1 µM; 370,000 compounds, 1% hits; in the data active means activation above about 7.8%
DAX1 inh-2 – inhibits human nuclear receptor DAX1; P51843; HEK293 Gal4-DAX1 luciferase reporter, luminescence; inhibition, % at 6.75 µM; 340,000 compounds, 0.99% hits;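 active means inhibition above the mean over all tested compounds plus 3 SD, cut at about 4.2% in these data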;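 further: inhibition shows as a rise in luminescence from relieved DAX1 repression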
Target sequence (P51843 207-470 limits assumed): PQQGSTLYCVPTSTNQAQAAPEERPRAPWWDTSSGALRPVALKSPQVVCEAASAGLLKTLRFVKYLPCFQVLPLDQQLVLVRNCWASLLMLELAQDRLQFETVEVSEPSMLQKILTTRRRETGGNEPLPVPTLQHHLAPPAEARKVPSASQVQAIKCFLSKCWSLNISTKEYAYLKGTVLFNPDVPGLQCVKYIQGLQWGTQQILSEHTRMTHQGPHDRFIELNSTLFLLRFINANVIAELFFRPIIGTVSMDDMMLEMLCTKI
SMARCA2 act conf – confirmation of SMARCA2 (BRM) function activators | shares compounds with SMARCA2 activ | MG213 cells, MMTV-luciferase with dexamethasone, luminescence, overnight; MG213 cells expressing E1A, Rb sequestered; DMSO wells 0%, reference activator 100% | activation, % at 9.1 µM | 3,500 compounds, 30% hits;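 active means activation above its plate's cutoff, the mean activation of tested wells plus 3 SD, cut at about 7.9% in these data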
GAL4-VP16 Luc – activates GAL4-VP16 luciferase, flagging SMARCA2 activator hits | HEK293 GAL4-VP16 pG5luc reporter, luciferase luminescence; scaled: DMSO wells 0%, SAHA wells 100% | shares compounds with SMARCA2 activ | activation, % at 9.1 µM | 3,500 compounds, 41% hits | AID 686939;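 active means activation above the solvent-only control well mean plus 3 SD, averaged across control plates, cut at about 5.2% in these data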
Each line names hits and unclear results; the compound was inactive in the other large screens (follow-up assays come after a bar, where shown).

CC(C)CNS(=O)(=O)c1ccc(CCC(=O)N2CCCC2)cc1	none
Cn1c(N)c(C(=O)COC(=O)C2Cc3ccccc3CN2S(C)(=O)=O)c(=O)n(C)c1=O (stereo not given)	SMARCA2 activ 8.4 | SMARCA2 act conf inactive | GAL4-VP16 Luc inactive
Cc1nc2c(ccc3nc(NC(=O)Cc4ccccc4)sc32)s1	SMARCA2 activ 10 | SMARCA2 act conf inactive | GAL4-VP16 Luc inactive
Cc1noc(C)c1COc1cccc(C(=O)NC(C)(C)C)c1	none
FC(F)(F)c1ccccc1Cc1c(-c2ccccc2)nc2ccc(Cl)cn12	none (no result: DAX1 inh-2)
COc1ccc(-c2noc(COc3ccc4c(c3)OCO4)n2)cc1	none
O=C(Nc1ccc(-c2nc3ccccc3[nH]2)cc1)C1CCCN(Cc2ccn[nH]2)C1 (stereo not given)	SMARCA2 activ 18 | SMARCA2 act conf inactive | GAL4-VP16 Luc inactive
CN(CC(=O)Nc1ccc(F)cc1)C(=O)CN1C(=O)NC2(CCCCC2)C1=O	none
C/C(CCc1ccc2c(c1)OCO2)=N\N=C1\NC(=O)CC(C(=O)Nc2ccc(Cl)cc2)S1 (stereo not given)	SMARCA2 activ 11.4 | SMARCA2 act conf inactive | GAL4-VP16 Luc inactive
O=[N+]([O-])c1ccc(SCCc2ccccn2)cc1	SMARCA2 activ 11.5 | SMARCA2 act conf inactive | GAL4-VP16 Luc inactive
N#CCC[C@@H]1CC[C@]2(CCCN(C(=O)c3cccnc3)C2)O1	none (no result: DAX1 inh-2)
O=C(Nc1ccccn1)C(=O)N1CCCCC1	SMARCA2 activ 8.2 | SMARCA2 act conf inactive | GAL4-VP16 Luc inactive
CSCCNC(=O)c1ccc(OC2CCN(CCc3ccccc3)CC2)cc1	SMARCA2 activ 8.0 | SMARCA2 act conf inactive | GAL4-VP16 Luc inactive
CCC1C(=O)n2nc(-c3ccccc3)cc2N=C1C (stereo not given)	SMARCA2 activ 10.4 | SMARCA2 act conf 11.9 | GAL4-VP16 Luc 9.2
CCN1C(=O)[C@@H]2[C@@H]3CN(S(=O)(=O)c4ccc(C)cc4)[C@@H](c4ccccc4F)[C@@H]3C(=O)C[C@@H]2C1=O	none (no result: DAX1 inh-2)
COC(=O)C1=C(C)N(Cc2ccccc2C(F)(F)F)C(=NCC2CC2)NC1c1ccc(C(F)(F)F)cc1 (stereo not given)	none (no result: DAX1 inh-2)
COc1ccc(NC(=O)c2cccc(Oc3ccccc3)c2)cn1	none
COc1ccc(CNC(=O)CSc2nnnn2C)cc1OC	SMARCA2 activ 8.5 | SMARCA2 act conf inactive | GAL4-VP16 Luc inactive
CC1(C(=O)Nc2ccc3c(c2)OCCO3)CN(S(C)(=O)=O)CC(=O)N1CCc1ccccc1 (stereo not given)	none (no result: DAX1 inh-2)
COC(=O)C1=C(C)N(CCc2ccccc2)C(=O)C1(NS(=O)(=O)c1ccc(NC(C)=O)cc1)C(F)(F)F (stereo not given)	none
O=C(O)c1cccc(Cn2c(Cl)c(/C=N/NC(=O)c3ccco3)sc2=O)c1	none
CCCCn1nnnc1C1(C)CCC(=O)N1Cc1cccnc1 (stereo not given)	none (no result: DAX1 inh-2)
CN(C)CCNc1ccc(CO)c2oc3ccc(O)cc3c(=O)c12	SMARCA2 activ 11 | SMARCA2 act conf 13 | GAL4-VP16 Luc inactive
Cc1cc(C)cc(NC(=O)N2CCC(c3nc4ccc(Cl)cc4[nH]3)CC2)c1	none (no result: DAX1 inh-2)
O=C1c2cccc3c([N+](=O)[O-])ccc(c23)C(=O)N1c1ccccn1	SMARCA2 activ 14 | SMARCA2 act conf inactive | GAL4-VP16 Luc 6.5
O=C(Nc1ccc(Oc2ccccc2)cc1)N[C@@H](Cc1ccccc1)C(=O)O	none
COc1ccc(NC2CCCN(C(=O)CN3C(=O)c4ccccc4C3=O)C2)cc1OC (stereo not given)	SMARCA2 activ 8.0 | SMARCA2 act conf inactive | GAL4-VP16 Luc inactive
CC(C)C(=O)Nc1cccc(NC(=O)c2cc3ccccc3o2)c1	SMARCA2 activ 9.4 | SMARCA2 act conf inactive | GAL4-VP16 Luc 10
Cc1cc(C)nc(N/N=C/c2cc(Br)ccc2O)n1	none
Cn1cc(C(=O)N/N=C/C(Br)=C\c2ccccc2)ccc1=O	none
COc1ccccc1N1CCN(C(=O)C2CCN(S(=O)(=O)c3ccc(F)cc3)CC2)CC1	SMARCA2 activ 8.8 | SMARCA2 act conf inactive | GAL4-VP16 Luc inactive
Cc1cc(NC(=S)Nc2ccc(C)c(Cl)c2)n[nH]1	SMARCA2 activ 8.3 | SMARCA2 act conf 10 | GAL4-VP16 Luc 6.9
COc1ccc(N2CC(C(=O)Nc3cccc(C)n3)CC2=O)cc1 (stereo not given)	SMARCA2 activ 8.0 | SMARCA2 act conf inactive | GAL4-VP16 Luc inactive
CC(=O)Nc1ccc(NC(=S)Nc2ccc(Br)cc2)cc1	none
O=C(c1c(F)cccc1F)N1CCN(CCOc2ccccc2)CC1	none
Cc1ccc([N+](=O)[O-])cc1-c1ccc(/C=C(\C#N)c2[nH]nc(N)c2C#N)o1	SMARCA2 activ 9.5 | SMARCA2 act conf inactive | GAL4-VP16 Luc 12
COc1cc(NC(=O)c2cc(CC(C)C)on2)c(OC)cc1Cl	none
CCOC(=O)c1cccc(-c2c(-c3ccccc3)ncc3cc(OC)c(OC)cc23)c1	SMARCA2 activ 12 | SMARCA2 act conf 11 | GAL4-VP16 Luc 5.8
O=C(CSc1ncnc2c1oc1ccccc12)c1cccs1	none
Cc1csc(=O)n1CC(=O)Nc1ccc(C(C)C)cc1	SMARCA2 activ 8.0 | SMARCA2 act conf inactive | GAL4-VP16 Luc 5.4
O=C(COC(=O)c1cccnc1SCC(=O)NCc1ccccc1)NCc1ccccc1	SMARCA2 activ 9.1 | SMARCA2 act conf inactive | GAL4-VP16 Luc inactive
CCOC(=O)c1nn(-c2ccccc2)cc1O	none
O=C(O)c1ccc(Nc2nc(-c3cccnc3)cs2)cc1	none
COc1ccc(NC2=Nc3cccc4cccc2c34)cc1OC	none
COc1ccc(OC)c(/C=C2\SC(N3CCCCC3)=NC2=O)c1	SMARCA2 activ 8.0 | SMARCA2 act conf inactive | GAL4-VP16 Luc inactive
Cn1c(C(=O)OCC(=O)NCc2ccco2)cc2sccc21	SMARCA2 activ 14.3 | SMARCA2 act conf inactive | GAL4-VP16 Luc inactive
CC1=C(C(=O)Nc2ccccn2)C(c2ccc(N(C)C)cc2)n2ncnc2N1 (stereo not given)	hgDAF-12 ag 11.0, SMARCA2 activ 8.1 | SMARCA2 act conf inactive | GAL4-VP16 Luc inactive
CCCCCCC(=O)N1CCCC(c2nc(-c3cccc(OC)c3)no2)C1 (stereo not given)	none
CCN1CCCSC1=S	none (no result: DAX1 inh-2)
CCOc1ccccc1NC(=O)COC(=O)CCOc1cc(C)ccc1C	none
COC(=O)CCCNC(=O)c1ccc(OC2CCN(CCc3ccccc3)CC2)cc1	none
CCSc1nnc(NC(=O)/C=C/c2ccco2)s1	hcDAF-12 act 6.0, SMARCA2 activ 10.4 | SMARCA2 act conf inactive | GAL4-VP16 Luc 7.8

High-throughput results from PubChem.
